From PubChem BioAssay AID1566 (Sanford-Burnham Center for Chemical Genomics, 2009)
The campaign covered roughly 290,000 compounds. About 1,800 (0.62%) were called active. No stated cut-off is given here; in the data, active means inhibition above about 50%; inactive means the rest. The sample as a whole holds a higher share of actives than the screen did.

test: inhibition of NOD2-driven NF-kB reporter – cell-based, luminescence, uHTS, HEK293 (AID 1566); conditions: HEK293 NOD2/NF-kB luciferase reporter, at 4 µM, stronger effect = higher value

inhibition, active:
C=CCc1cccc(/C=N/NC(=O)C[n+]2ccccc2)c1O 53.2%, Cc1ccc(-c2cc3c(N=O)c4ccccc4c-3n[nH]2)cc1 70.7%, CCC(=O)c1ccc(O)c(CC=C(C)C)c1 54.6%, Cc1nc(N/N=C/c2ccccn2)sc1C 56.9%, CCc1c(C)sc(NC(=O)c2cc(-c3ccc(O)cc3)on2)c1C#N 50.7%, Nc1ccc2c(c1)OC1(CCCC1)O2 69.9%, O=C(O)CCSc1nc2ccccc2s1 65.2%, COc1ccc(S(=O)(=O)N/N=C\c2ccc([N+](=O)[O-])o2)c(OC)c1 52.1%, O=C(N/N=C/c1ccco1)c1cccc(NC(=O)c2ccccc2Cl)c1 50.6%

inhibition, inactive:
Cc1cc(-c2nnc(SCC(=O)c3ccc(Cl)cc3)o2)no1 1.2%, CC(C)(C)CC(=O)Nc1ccccc1N1CCN(c2ccccc2)CC1 -19.6%, CCOC(=O)Cc1ccc(NC(=O)c2ccccc2Br)cc1 -12.2%, O=C(Cn1nnc(N2CCCC2)n1)N/N=C/c1ccc(Cl)cc1 -2.3%, Cc1cc(C=C2C(=O)c3ccccc3C2=O)c(C)n1-c1ccc(Cl)cc1 19.2%, Cn1c(Sc2ccccc2Cl)c(C=O)c2ccccc21 36.9%, O=C(Nc1ccc2c(c1)OCO2)c1cc(C2CC2)on1 -108%, COCCNC(=S)N1CCN(c2nc(-c3ccc(Cl)cc3)cs2)CC1 35.9%, NC(=O)c1cccnc1Nc1ccccc1F -1.6%, COc1ccc(NC(=O)CN(c2ccc([N+](=O)[O-])cc2)S(=O)(=O)c2ccccc2)cc1 -17.8%, Cc1c(CC(=O)N[C@@H](C)C(=O)O)c(=O)oc2cc3occ(-c4ccccc4)c3cc12 14%, COC(=O)c1sc(N2C(=O)C(O)=C(C(=O)c3ccc(C)o3)C2c2ccco2)nc1C (stereo not drawn) 39.6%, O=C(N/N=C/c1cccc2ccccc12)c1cc(C2CC2)[nH]n1 10.5%, Cc1ccc(Cn2c(=O)c3ccccc3n3c(SCC(=O)N4CCCCC4C)nnc23)cc1 (stereo not drawn) 8.3%, Cc1ccc(/C=N/NC(=O)CSc2nc3ccccc3c(=O)n2-c2ccccc2C)s1 -0.2%, CCNC(=S)N1CCN(CC(=O)Nc2ccc(OC)cc2)CC1 -3.6%, COc1cc2ncnc(NCc3ccco3)c2cc1OC -78.1%, CCSc1nsc(NC(=O)Nc2ccccc2F)n1 -32.2%, CCn1c(C)c(C(C)=O)c(N2CCN(c3ccc(OC)cc3)CC2)nc1=S 12.6%, Cc1ccc(OCC(=O)NCCCNC(=O)c2ccc(C)nc2)cc1 7.3%, O=C(Nc1ccc(C(=O)N2CCOCC2)cc1)c1cccc(Br)c1 8%, CC(C)CNC(=O)c1cccc(C(=O)NCC(C)C)c1 7.3%, CC1CCN(S(=O)(=O)c2ccc(NC(=O)CNC3CCCCC3)cc2)CC1 -15.2%, Nc1cc(S(=O)(=O)O)cc([N+](=O)[O-])c1O 8.2%, O=S(=O)(c1ccccc1)N1CCC(O)(CSc2ccccc2)CC1 28.2%, CCOc1ccc(C(=O)N/N=C(\c2ccccc2)c2ccccn2)cc1 -82%, CC(OC(=O)C1CCN(S(=O)(=O)c2ccc(Cl)cc2)CC1)C(=O)N1CCc2ccccc21 (stereo not drawn) -4.3%, O=C(Nc1ccc2snnc2c1)N1CCCCC1 3.3%, Cc1cc(C=C2C(=O)c3ccccc3C2=O)c(C)n1-c1cccc(C(=O)O)c1 -11.1%, Cc1oc(-c2ccccc2)nc1CSc1nc2c(c(=O)[nH]1)CCC2 30.8%, C/C(=N/NC(=O)CN1CCN(Cc2ccccc2Cl)CC1)c1cccs1 20%, O=C(N/N=C/c1cn(-c2ccccc2)nc1-c1cccnc1)c1cccnc1 7.5%, Cc1cc(/C=N/Nc2nc(N)ncc2[N+](=O)[O-])c(C)n1-c1cccc(C(F)(F)F)c1 -78.1%, COC(=O)c1nc2nc(-c3cccs3)cc(C(F)(F)F)n2n1 9.2%, CC(=O)N(c1ccccc1)C1CCCC1 16.4%, Cc1ccc(NS(=O)(=O)c2cc(NC(=O)c3cc(=O)[nH]c(=O)[nH]3)ccc2Cl)c(C)c1 22.6%, COc1ccc2oc(=O)c(C(C)=O)cc2c1 19.5%, COc1ccc(-c2csc(N3CCC(c4ccccc4)CC3)n2)cc1 13.7%, N#CC(c1ccc(Cl)cc1)c1ccc2c(C(F)(F)F)cc(C(F)(F)F)nc2n1 (stereo not drawn) 44.4%, COc1ccccc1/C=C/C(=O)c1ccccc1 -52.6%, COc1ccc(S(=O)(=O)Nc2nc3ccccc3nc2Nc2ccc3c(c2)OCO3)cc1 25.7%, CN=c1scc(-c2cccs2)n1/N=C/c1ccc(O)c(O)c1O -25.9%, Cc1nn(-c2ccccc2Cl)c(Cl)c1/C=N/Nc1cccc(C(=O)O)c1 -183%, Cc1cccc(C)c1NC(=S)NCc1ccncc1 7.5%, O=C(CN(Cc1cccs1)C(=O)CNS(=O)(=O)c1ccccc1)NC1CCCC1 9.3%, O=C(O)CC(NC(=O)c1cccc([N+](=O)[O-])c1)c1ccc2c(c1)OCO2 (stereo not drawn) 14.8%, CCOC(=O)c1ccc(Nc2nc(N3CCOCC3)nc(N3CCOCC3)n2)cc1 -7.2%, CCC(CC)COC(=O)C1=C(C)NC(=O)NC1c1cc(OC)ccc1OC (stereo not drawn) -2%, Cc1cc(C(=O)NNC(=S)NCC(C)C)no1 -0.2%, COc1ccc(-c2oc3cccnc3c2-c2ccc(OC)nc2)cc1 -2.2%, CCOC(=O)N1CCN(C(=O)c2ccc(Cn3c(=S)[nH]c4cc(C(=O)OC)ccc4c3=O)cc2)CC1 24.9%, Cc1ccc2[nH]c(=O)c3cc(C(=O)N(C)c4ccccc4C)sc3c2c1 13.1%, Cc1cc2ncc(C(=O)Nc3ccsc3C(=O)O)c(C)n2n1 20.1%, COc1cccc(Oc2c(C)oc3c(CN4CCCCC4)c(O)ccc3c2=O)c1 18.7%
